Records with an inconclusive call do not appear. Calls of active or inactive are those of the source. Unless noted, calls follow the shape of the full dose curve.
Experiments:
[1] = Nuclear factor erythroid 2-related factor 2/antioxidant responsive element (Nrf2/ARE) small molecule agonists: qHTS cell viability counter screen in human keratinocytes (AID 1919968; active = well fitted curve in the direction sought with a large enough effect in the repeat runs; an effect the other way counts as inactive or inconclusive; also: nearly all actives have a fitted effect of over 55% in size)
Outline: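 Fluorescence read-out from CellTiter-Fluor after 1 h at 37 C. Wells held HaCaT-derived ARE-luciferase reporter cells (1,500/well) treated 23 h with DMSO-dissolved compounds. Run in the same wells as the luciferase agonist read.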

[2] = Nuclear factor erythroid 2-related factor 2/antioxidant responsive element (Nrf2/ARE) small molecule agonists: luciferase reporter gene qHTS assay in human keratinocytes (AID 1919969); also: nearly all actives have a fitted effect of over 35% in size
[3] = biological target: Gonadotropin-releasing hormone receptor (Homo sapiens) (UniProt P30968); experiment: Human gonadotropin-releasing hormone receptor (GnRHR) small molecule agonists, calcium flux assay in GnRHR-HEK293 cells (AID 1920063); also: nearly all actives have a fitted effect of over 35% in size
Outline: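 Calcium-dye fluorescence, Ex/Em=480/540, recorded every 1 sec over 3 min after compound addition to GnRHR-HEK293 cells. Cells had been seeded 18 hours earlier and dye-loaded for 1 hour at 37 C. Fifteen concentrations, triplicates.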

[4] = biological target: KiSS-1 receptor (Homo sapiens) (UniProt Q969F8); experiment: Human kisspeptin (KISS1R) small molecule agonists, calcium flux assay in KISS1R-HEK293 cells (AID 1920064; active = well fitted curve in the direction sought with a large enough effect in the repeat runs; an effect the other way counts as inactive or inconclusive)
Outline: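 Calcium flux read-out: kinetic fluorescence at Ex/Em=480/540, 1 s intervals over 3 min, after pin-tool compound addition to dye-loaded KISS1R-HEK293 cells. Fifteen concentrations, triplicates.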

[5] = G protein-coupled receptor (GPCR) small molecule agonists, calcium flux assay: HEK293 wild type cell line counter screen (AID 1920065)
Outline: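 Agonist mode; 18 h seeding at 37 C, 1 h dye load at 37 C; compounds pinned from DMSO, ATP as positive control; kinetic fluorescence 480/540 nm, 3 min, 1 s reads; 15 concentrations, triplicate.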

[6] = p53 small molecule agonists, cell-based qHTS assay with human liver microsomes: qHTS cell viability counter screen (AID 1963579); also: nearly all actives have a fitted effect of over 45% in size
Outline: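 In this multiplexed counter screen, the reporter plates were subsequently treated with CellTiter-Glo so that cell viability, reflected by luminescence, could be recorded for p53RE-bla cells dosed 16 h with compounds under microsomal activation (HLM and NADPH).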

[7] = p53 small molecule agonists, cell-based qHTS assay with rat liver microsomes: qHTS cell viability counter screen (AID 1963580); also: nearly all actives have a fitted effect of over 45% in size
Outline: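 After the beta-lactamase ratio was read, CellTiter-Glo was added to the same wells and luminescence measured at 30 min; cells had been treated 16 h at 37 C with compounds, rat liver microsomes and NADPH (0.5 mg/mL final each).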

[8] = biological target: 5-hydroxytryptamine receptor 2A (Homo sapiens) (UniProt P28223); experiment: 5-hydroxytryptamine receptor 2A (HTR2A) small molecule antagonists, cell-based qHTS assay (AID 1963586); also: nearly all actives have a fitted effect of over 45% in size
Outline: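 CHO cells stably expressing human HTR2A were plated for 18 h at 37 C, then loaded with calcium dye for 1 h. Compounds were preincubated 5 min at room temperature before DOI (4 nM solution) was added. Kinetic fluorescence was read for 3 min.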

[9] = biological target: 5-hydroxytryptamine receptor 2A (Homo sapiens) (UniProt P28223); experiment: 5-hydroxytryptamine receptor 2A (HTR2A) small molecule agonists, cell-based qHTS assay (AID 1963587); also: nearly all actives have a fitted effect of over 30% in size
Outline: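 CHO cells stably expressing human HTR2A, plated 18 h, loaded with calcium dye 1 h at 37 C. Agonist mode: compounds added and intracellular calcium fluorescence recorded kinetically for 2 min at 1 sec intervals.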

[10] = biological target: Muscarinic acetylcholine receptor M1 (Homo sapiens) (UniProt P11229); experiment: Cholinergic receptor muscarinic 1 (CHRM1) small molecule antagonists, cell-based qHTS assay (AID 1963588); also: nearly all actives have a fitted effect of over 40% in size
Outline: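 Compounds were tested at 15 concentrations in three independent runs. Dye-loaded CHRM1-CHO cells were exposed 5 min at room temperature before stimulation by acetylcholine added at 50nM. Intracellular calcium was read kinetically on FDSS for 3 min.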

[11] = biological target: Muscarinic acetylcholine receptor M1 (Homo sapiens) (UniProt P11229); experiment: Cholinergic receptor muscarinic 1 (CHRM1) small molecule agonists, cell-based qHTS assay (AID 1963589); also: nearly all actives have a fitted effect of over 35% in size
Outline: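 Calcium flux read-out: kinetic fluorescence at 1 sec intervals after pin-tool compound addition to dye-loaded CHRM1-CHO cells (human M1). Agonist mode; 15 concentrations tested in triplicate independent runs.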

[12] = cAMP Responsive Elements (CRE) small molecule agonists, cell-based qHTS assay (AID 1963590)
Outline: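 Beta-lactamase reporter readout: LiveBLAzer B/G FRET substrate, 2 h at room temperature, added after 3 h compound treatment of CRE-bla HEK 293T cells at 37 C/5% CO2.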

[13] = cAMP Responsive Elements (CRE) small molecule antagonists, cell-based qHTS assay (AID 1963591; active = well fitted inhibition curve with a large enough effect in the signal ratio in the repeat runs, not every such curve was filed as active; the % refers to the signal ratio)
Outline: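 HEK293T CRE-bla; 18 h preincubation; compound pin-transfer; NKH477 0.25 uM final, 3 h, 37 C; LiveBLAzer FRET substrate 2 h RT.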

[14] = biological target: Beta-2 adrenergic receptor (Homo sapiens) (UniProt P07550); experiment: Adrenergic beta2 receptor (ADRB2) small molecule agonists, cell-based qHTS assay (AID 1963593);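 also: CHO cells stably overexpressing human ADRB2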
Outline: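 CHO cells stably over-expressing ADRB2 were plated overnight at 37C, then dosed with compounds plus a stimulation mix containing 100uM IBMX and 25uM Ro-20-1724 for 0.5hr at room temperature. cAMP was measured by HTRF competition, 1hr.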

[15] = biological target: D(2) dopamine receptor (Homo sapiens) (UniProt P14416); experiment: Dopamine D2 receptor (DRD2) small molecule agonists, cell-based qHTS assay (AID 1963594); also: nearly all actives have a fitted effect of over 35% in size
Outline: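 HEK293 cells stably expressing human DRD2, pre-treated with PDE inhibitor Ro20-1724 (0.1 mM final) and compound 10 min at room temperature, then stimulated with NKH477 (200nM […]) for 30 min. cAMP read by HTRF (665/620 nm).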

[16] = biological target: D(2) dopamine receptor (Homo sapiens) (UniProt P14416); experiment: Dopamine D2 receptor (DRD2) small molecule antagonists, cell-based qHTS assay (AID 1963595; active = well fitted inhibition curve with a large enough effect in the signal ratio in the repeat runs, with a control signal flat; the % refers to the signal ratio)
Outline: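 HTRF cAMP read-out at 665 and 620 nm emission (340 nm excitation). Antagonist mode: compounds were tested against 12 nM quinpirole in DRD2-HEK293 cells, with 200 nM NKH477 raising cAMP and 0.1 mM Ro20-1724 blocking its breakdown.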

[17] = p53 small molecule agonists, cell-based qHTS assay: qHTS cell viability counter screen (AID 1963581); also: nearly all actives have a fitted effect of over 45% in size
Outline: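 Cytotoxicity read-out: ATP-based luminescence (CellTiter-Glo, 30 min RT) measured in the same wells as the p53 reporter assay, HCT-116 p53RE-bla cells, 16 h compound exposure at 37 C.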

[18] = biological target: Beta-2 adrenergic receptor (Homo sapiens) (UniProt P07550); experiment: Adrenergic beta2 receptor (ADRB2) small molecule antagonists, cell-based qHTS assay (AID 1963592); also: series mostly up to about 92 µM; nearly all actives have a fitted effect of over 50% in size
Outline: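 Assay format: CHO-ADRB2 cells, 18-20hr seeding at 37C/5% CO2, then compound plus 1nM isoproterenol agonist mix for 0.5hr RT. Homogeneous time-resolved fluorescence cAMP detection after 1hr, expressed as 665/615 nm ratio.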

Measured: Potency

5-hydroxytryptamine receptor 2A (Homo sapiens), sequence (P28223 whole entry, looked up): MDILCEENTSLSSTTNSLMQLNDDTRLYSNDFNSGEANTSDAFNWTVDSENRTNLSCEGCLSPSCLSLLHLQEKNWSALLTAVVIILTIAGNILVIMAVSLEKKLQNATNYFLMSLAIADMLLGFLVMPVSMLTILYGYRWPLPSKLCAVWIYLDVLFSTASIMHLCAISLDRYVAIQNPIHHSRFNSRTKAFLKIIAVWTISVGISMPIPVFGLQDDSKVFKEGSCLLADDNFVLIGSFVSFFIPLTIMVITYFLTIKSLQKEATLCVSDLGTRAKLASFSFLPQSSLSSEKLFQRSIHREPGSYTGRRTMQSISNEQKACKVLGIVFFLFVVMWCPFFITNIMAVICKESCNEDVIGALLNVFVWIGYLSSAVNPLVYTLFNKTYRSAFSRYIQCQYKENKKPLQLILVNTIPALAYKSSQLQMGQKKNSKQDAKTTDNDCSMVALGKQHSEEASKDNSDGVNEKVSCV
Gonadotropin-releasing hormone receptor (Homo sapiens), sequence (P30968 whole entry, looked up): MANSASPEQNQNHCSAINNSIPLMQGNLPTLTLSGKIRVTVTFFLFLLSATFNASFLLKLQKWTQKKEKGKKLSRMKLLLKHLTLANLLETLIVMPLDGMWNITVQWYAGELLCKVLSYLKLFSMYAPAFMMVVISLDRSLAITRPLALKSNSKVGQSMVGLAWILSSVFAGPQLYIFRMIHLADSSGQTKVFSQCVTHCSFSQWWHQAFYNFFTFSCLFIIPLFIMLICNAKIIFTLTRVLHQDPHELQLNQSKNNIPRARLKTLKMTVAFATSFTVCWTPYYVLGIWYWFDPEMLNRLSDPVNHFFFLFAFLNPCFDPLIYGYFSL
KiSS-1 receptor (Homo sapiens), sequence (Q969F8 whole entry, looked up): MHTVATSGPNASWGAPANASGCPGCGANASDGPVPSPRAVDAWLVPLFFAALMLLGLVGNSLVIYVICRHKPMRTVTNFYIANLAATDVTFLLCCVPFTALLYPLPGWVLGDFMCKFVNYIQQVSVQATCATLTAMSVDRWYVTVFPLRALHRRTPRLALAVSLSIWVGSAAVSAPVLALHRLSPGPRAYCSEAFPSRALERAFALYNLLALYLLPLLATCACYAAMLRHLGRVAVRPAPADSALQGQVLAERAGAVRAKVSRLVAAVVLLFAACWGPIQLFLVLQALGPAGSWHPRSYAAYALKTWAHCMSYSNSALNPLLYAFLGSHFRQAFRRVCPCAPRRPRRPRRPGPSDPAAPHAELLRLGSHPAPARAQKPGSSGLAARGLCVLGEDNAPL
Beta-2 adrenergic receptor (Homo sapiens), sequence (P07550 whole entry, looked up): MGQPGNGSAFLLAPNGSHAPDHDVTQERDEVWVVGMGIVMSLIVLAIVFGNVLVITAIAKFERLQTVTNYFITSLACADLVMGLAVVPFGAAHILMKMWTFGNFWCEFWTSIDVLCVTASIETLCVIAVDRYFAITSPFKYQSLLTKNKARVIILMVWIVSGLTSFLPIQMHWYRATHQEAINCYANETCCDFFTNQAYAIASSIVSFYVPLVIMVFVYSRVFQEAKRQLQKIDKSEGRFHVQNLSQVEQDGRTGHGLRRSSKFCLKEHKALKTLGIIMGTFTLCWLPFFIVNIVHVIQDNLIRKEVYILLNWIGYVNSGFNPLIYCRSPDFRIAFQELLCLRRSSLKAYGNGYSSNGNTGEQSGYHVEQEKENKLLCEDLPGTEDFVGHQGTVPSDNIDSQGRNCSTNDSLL
Muscarinic acetylcholine receptor M1 (Homo sapiens), sequence (P11229 whole entry, looked up): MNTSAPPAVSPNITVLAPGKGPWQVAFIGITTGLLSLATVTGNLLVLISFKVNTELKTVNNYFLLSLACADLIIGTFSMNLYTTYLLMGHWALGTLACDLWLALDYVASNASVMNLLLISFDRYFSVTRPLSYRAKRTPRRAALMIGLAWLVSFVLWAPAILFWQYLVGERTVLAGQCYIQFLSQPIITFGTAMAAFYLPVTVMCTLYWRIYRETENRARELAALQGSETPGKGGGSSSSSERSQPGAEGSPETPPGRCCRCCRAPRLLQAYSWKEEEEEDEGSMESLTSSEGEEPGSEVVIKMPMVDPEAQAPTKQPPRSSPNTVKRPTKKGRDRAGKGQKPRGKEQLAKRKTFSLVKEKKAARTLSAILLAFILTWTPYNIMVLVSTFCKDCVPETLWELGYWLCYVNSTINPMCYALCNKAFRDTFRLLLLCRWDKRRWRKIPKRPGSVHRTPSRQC
D(2) dopamine receptor (Homo sapiens), sequence (P14416 whole entry, looked up): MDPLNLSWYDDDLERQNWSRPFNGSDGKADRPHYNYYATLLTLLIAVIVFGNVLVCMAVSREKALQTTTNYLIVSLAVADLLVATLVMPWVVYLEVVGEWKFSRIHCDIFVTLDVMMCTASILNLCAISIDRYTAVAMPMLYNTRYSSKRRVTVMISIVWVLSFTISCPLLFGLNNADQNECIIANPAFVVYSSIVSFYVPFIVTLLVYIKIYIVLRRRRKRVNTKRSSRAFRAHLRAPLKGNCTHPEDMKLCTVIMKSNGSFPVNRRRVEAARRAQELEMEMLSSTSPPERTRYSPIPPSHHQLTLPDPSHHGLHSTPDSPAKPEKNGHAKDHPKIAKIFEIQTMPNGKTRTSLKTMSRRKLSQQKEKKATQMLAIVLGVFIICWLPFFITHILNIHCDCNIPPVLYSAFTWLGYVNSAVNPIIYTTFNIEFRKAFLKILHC

CCCCCC1=CCCC1=O
not listed: [17] | [18]
inactive: all other assays above

O=C(O)c1cc(C(=O)O)cc(S(=O)(=O)O)c1
inactive: all assays above

O=Nc1ccc(O)cc1
inactive: all assays above

CC1=CCC2CC1C2(C)C (stereo unspecified)
not listed: [11]
inactive: all other assays above

CCCOCC(C)O (stereo unspecified)
not listed: [15]
inactive: all other assays above

O=C(O)c1cccc(C(=O)O)c1
not listed: [16]
inactive: all other assays above

Cc1ccc(N)c([N+](=O)[O-])c1
inactive: all assays above

From PubChem BioAssay (Tox21)
